Assay outcomes as filed in PubChem BioAssay.
Compounds with a hit are over-represented: about 3.5% of the library has one in this group of screens.
MBD2 inh: MBD2-methylated oligo binding inhibition. inhibition, % at 4.4 µM. TR-FRET, MBD2 binding to methylated oligonucleotide. Q9UBB5. actives 0.31% (n = 370,000); in the data active means inhibition above about 13%
UHRF1 binding: blocks human UHRF1 binding to methylated DNA; inhibition, % at 4.4 µM; UHRF1 binding to methylated oligo, TR-FRET; Q96T88; AID 687016; actives 0.75% (n = 370,000); in the data active means inhibition above about 21%;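 further: UHRF1 SRA domain binding a hemimethylated CpG hairpin DNA probe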
Target sequence (Q96T88 whole entry, looked up, the tested form may be a part): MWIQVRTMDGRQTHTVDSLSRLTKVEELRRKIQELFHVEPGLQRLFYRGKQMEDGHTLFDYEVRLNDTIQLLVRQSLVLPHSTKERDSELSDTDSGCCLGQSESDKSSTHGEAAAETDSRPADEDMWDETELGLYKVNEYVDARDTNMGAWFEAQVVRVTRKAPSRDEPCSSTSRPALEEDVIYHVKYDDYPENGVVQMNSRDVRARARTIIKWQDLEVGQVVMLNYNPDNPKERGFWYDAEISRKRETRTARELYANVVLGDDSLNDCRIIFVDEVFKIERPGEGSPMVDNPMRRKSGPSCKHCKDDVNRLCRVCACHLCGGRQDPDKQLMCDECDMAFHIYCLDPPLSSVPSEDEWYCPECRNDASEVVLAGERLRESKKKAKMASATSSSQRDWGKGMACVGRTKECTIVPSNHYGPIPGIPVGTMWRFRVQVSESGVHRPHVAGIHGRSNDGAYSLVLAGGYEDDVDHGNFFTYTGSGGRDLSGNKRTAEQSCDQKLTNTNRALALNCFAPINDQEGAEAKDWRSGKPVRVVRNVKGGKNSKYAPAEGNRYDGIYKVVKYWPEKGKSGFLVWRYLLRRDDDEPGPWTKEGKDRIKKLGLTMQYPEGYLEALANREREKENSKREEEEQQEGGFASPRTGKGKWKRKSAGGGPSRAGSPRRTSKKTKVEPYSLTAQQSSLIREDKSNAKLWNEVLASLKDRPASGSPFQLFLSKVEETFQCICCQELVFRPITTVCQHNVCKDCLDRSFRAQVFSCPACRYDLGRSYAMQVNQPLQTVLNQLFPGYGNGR
PG9 binder: PG9 antibody binding by small molecule; TR-FRET gp120-PG9 antibody binding; inhibition, % at 6.7 µM; actives 0.43% (n = 360,000); AID 624416; in the data active means inhibition above about 8.5%
LEDGF integ inh: blocks HIV-1 LEDGF/p75-dependent DNA integration. actives 0.64% (n = 370,000). AID 743269. inhibition, % at 3.7 µM. TR-FRET IN-LEDGF/p75 DNA integration, Eu/Cy5;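 active means inhibition above the screen-wide mean plus 3 SD, cut at about 13% in these data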;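 further: signal is the Cy5 over europium emission ratio at 671 and 618 nm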
rCAG binder: r(CAG) repeat RNA binding. actives 1.3% (n = 370,000). inhibition, % at 3 µM. TO-PRO-1 dye displacement fluorescence;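 active means inhibition above the plate cutoff, the mean of all test compounds on that plate plus 3 SD, cut at about 35% in these data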;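 further: higher means more dye released from RNA so lower well fluorescence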
DNMT1 inh: blocks human DNA methyltransferase DNMT1; DNMT1 molecular beacon, Hinp1I cleavage, fluorescence; actives 0.83% (n = 360,000); P26358; inhibition (reported as % activation of signal), % at 10 µM; in the data active means inhibition above about 50%
PG9 bind confirm: PG9 antibody binding, confirmed; shares compounds with PG9 binder; TR-FRET PG9 antibody binding, biochemical; inhibition, % at 6.7 µM; actives 90% (n = 1,500); in the data active means inhibition above about 9%
PGV04 counter: counter-screen for PG9 binders: binding control antibody PGV04; actives 95% (n = 1,500); shares compounds with PG9 binder; inhibition, % at 6.7 µM; TR-FRET PGV04 antibody-gp120 binding, biochemical; in the data active means inhibition above about 9.5%
PG9 binder DR: small molecules binding HIV-1 gp120 antibody PG9; shares compounds with PG9 binder; TR-FRET PG9 antibody-gp120 binding inhibition; IC50, µM; 95 tested, under 10 active; AID 651848; in the data active means IC50 below about 10 µM
PGV04 binding DR: PGV04 binding, dose response counter-screen; IC50, µM; shares compounds with PG9 binder; actives 20% (n = 95); TR-FRET binding to control antibody PGV04; AID 651937
PG126 DR counter: counter-screen for PG9 binders: binding to control antibody PG126 | actives 20% (n = 95) | TR-FRET binding to antibody PG126, counterscreen | IC50, µM | shares compounds with PG9 binder | AID 651939
Large screens that a line does not name were inactive (follow-up assays come after a bar, where shown). Unless noted, no stated cut-off is given here; in the data, active means IC50 below about 9 µM; inactive means the rest.

Cc1ccc(NC(=O)Cn2cc(S(=O)(=O)c3ccc(C)cc3)c(=O)c3cc(F)ccc32)cc1	PG9 binder 13 | PG9 bind confirm 36 | PGV04 counter 62
CC(=O)c1sccc1NC(=O)c1ccccc1C(=O)O	PG9 binder 36.2 | PG9 bind confirm 38.7 | PGV04 counter 47.3
CCc1ccc(Nc2n[n+](-c3ccccc3)c(-c3ccc(N(CC)CC)cc3)s2)cc1	PG9 binder 9.7, DNMT1 inh 67.7 | PG9 bind confirm 18.2 | PGV04 counter 10.6 | PG9 binder DR inactive | PGV04 binding DR inactive | PG126 DR counter inactive
CCOC(=O)C1CCCCN1C(=O)c1cc2ccc(OC)cc2c2cc(OC)c(OC)cc12 (stereo unspecified)	none
CCNCc1ccccc1OCc1ccccc1	none
COC(=O)c1cccc(Cn2ccc3ccc(-c4ccc5ccn(C(=O)c6cccc(OC)c6)c5c4)cc32)c1	none (no result: PG9 binder, DNMT1 inh)
COc1ccc(S(=O)(=O)N(C)C[C@H]2Oc3c(NC(=O)Nc4c(C)noc4C)cccc3C(=O)N([C@@H](C)CO)C[C@H]2C)cc1	none
Cn1cnc(S(=O)(=O)N2CCCCC2c2cc(C(=O)Nc3cccc4c3CCCC4)no2)c1 (stereo unspecified)	none
Cc1nc(SCCc2nc3ccccc3[nH]2)c2oc3ccccc3c2n1	PG9 binder 29 | PG9 bind confirm 11 | PGV04 counter 13
CCSc1nnc(NC(=O)c2cc3c(s2)CCCC3)s1	PG9 binder 12 | PG9 bind confirm 23 | PGV04 counter 18 | PG9 binder DR inactive | PGV04 binding DR inactive | PG126 DR counter inactive
Cc1nc(SCC(=O)Nc2ccccc2)c2oc3ccccc3c2n1	PG9 binder 95 | PG9 bind confirm 96 | PGV04 counter 99
CS(=O)(=O)Nc1ccc(C(=O)Nc2ccccc2C(=O)NCc2ccco2)cc1	none
CCCCCCSc1ccc(-c2nc3cnccn3c2NCCCC)cc1	none
N/C(=N\OC(=O)COc1ccc2ccccc2c1Br)c1cccnc1	PG9 binder 10 (no result: DNMT1 inh) | PG9 bind confirm 14 | PGV04 counter 19
COC(=O)[C@]12C[C@H](CC(=O)NCCCCc3ccccc3)C(=O)N(CCC3=CCCCC3)C1=C[C@H](C(C)(C)C)O[C@@H]2C	none (no result: DNMT1 inh)
Cc1cccc(C)c1NC(=O)Cn1nc(-c2ccc(Cl)s2)ccc1=O	PG9 binder 11 | PG9 bind confirm inactive | PGV04 counter inactive
O=[N+]([O-])c1cc(/C=N/NC(=S)Nc2ccccc2Cl)ccc1Cl	none
COc1ccc2nc(SCC(=O)NC3CCCC3)c(C)cc2c1	PG9 binder 33.9 | PG9 bind confirm 26.1 | PGV04 counter 33.0
CCN(CC)CCNC(=O)c1ccc(NC(=O)C2CCN(c3ncnc4sc(C)c(C)c34)CC2)cc1	none
CC(C)CCNC(=O)c1cc2c(=O)[nH]c3ccccc3c2s1	PG9 binder 10.0 | PG9 bind confirm 17 | PGV04 counter 21
O=C(C[n+]1ccc(C(=O)c2ccccc2)cc1)Nc1cccc([N+](=O)[O-])c1	none (no result: DNMT1 inh)
N#Cc1c(N)c(C#N)c(-c2ccc3c(c2)OCO3)c2c1CCCC2	PG9 binder 11 | PG9 bind confirm 10 | PGV04 counter 23
Cc1ccccc1OCCC(=O)Nc1ccc2c(C)cc(=O)oc2c1	PG9 binder 10 | PG9 bind confirm 15 | PGV04 counter 38
COC(=O)CSc1nc2cc3c(cc2cc1C#N)OCO3	PG9 binder 15.3 | PG9 bind confirm 33.3 | PGV04 counter 71.3
O=C(COC(=O)c1ccc([N+](=O)[O-])o1)Nc1ccc2c(c1)OC(F)(F)O2	none
CCN(CC)c1ccc(-n2c(O)c(C=C3N=c4ccccc4=N3)sc2=S)cc1	none
CCc1nnc(NC(=O)c2ccc(Cl)c(S(=O)(=O)N3CCc4ccccc4C3)c2)s1	PG9 binder 20 | PG9 bind confirm 24 | PGV04 counter 34
COc1cc(/C=N/NC(=O)Cc2ccccc2)cc([N+](=O)[O-])c1O	none
Cc1cc(SCC(=O)NCC2CCCO2)nc2ccccc12 (stereo unspecified)	PG9 binder 12.3 | PG9 bind confirm 17.4 | PGV04 counter 20.2
Cc1ccc(C(=O)N2CCC(C)CC2)cc1S(=O)(=O)N1CCCCC1	none
Cc1ccccc1NC(=O)CSc1nc2c(c(-c3ccco3)c1C#N)CCCC2	none (no result: MBD2 inh, UHRF1 binding, PG9 binder, LEDGF integ inh, rCAG binder)
C[C@H](CO)N1C[C@H](C)[C@H](CN(C)C(=O)Nc2cccc3ccccc23)OCc2cnnn2CCCC1=O	none
CCc1ccc2[nH]c3nc(C)cc(C)c3c(=O)c2c1	PG9 binder 25.3 | PG9 bind confirm 15.7 | PGV04 counter 23.4
COc1ccc(-c2coc3cc4oc(=O)c(CC(=O)O)c(C)c4cc23)cc1	none
O=C1C(=O)N(CCN2CCOCC2)C(c2cccc(Cl)c2)/C1=C(\O)c1ccc2c(c1)OCCO2 (stereo unspecified)	PG9 binder 32 | PG9 bind confirm 36 | PGV04 counter 42
O=C(CCn1c(=O)c2ccccc2n(Cc2ccccc2)c1=O)NCc1ccc2c(c1)OCO2	PG9 binder 13.0 | PG9 bind confirm 23.8 | PGV04 counter 41.9
O=C(Nc1ccccc1C(=O)O)c1ccc(Cl)c(S(=O)(=O)N2CCOCC2)c1	none
Cc1[nH]n(-c2ccccc2)c(=O)c1C(c1ccccc1[N+](=O)[O-])C(C#N)C#N (stereo unspecified)	none
NC(CO)c1csc(NC(=O)Nc2cccc(Cl)c2)n1 (stereo unspecified)	none
CN(C)S(=O)(=O)N1C(=O)c2ccccc2C1=O	none
CC(C)CC(=O)NC(=S)Nc1sc2c(c1C(N)=O)CCC2	PG9 binder 17.2 | PG9 bind confirm 26.2 | PGV04 counter 33.1
O=C(Nc1nnc(SCc2ccccc2)s1)c1cc2c(s1)CCCC2	PG9 binder 9.7 | PG9 bind confirm 21 | PGV04 counter 17 | PG9 binder DR inactive | PGV04 binding DR inactive | PG126 DR counter inactive
CC(=O)CSc1nc2ccccc2s1	none
CC1OC(OC2C(Oc3c(-c4ccc(O)cc4)oc4cc(O)cc(O)c4c3=O)OC(COC3O[C@@H](C)[C@H](O)[C@@H](O)C3O)C(O)C2O)C(O)C(O)C1O (stereo partly specified)	none
COc1ccc2c(c1OC)C(=O)N(c1cccc(/C=C/C(=O)O)c1)C2	none
O=C(Oc1c(Br)cc(Br)c2cccnc12)N1CCCCC1	PG9 binder 9.1 | PG9 bind confirm 14 | PGV04 counter 18
Cc1nc(N2CCN(S(=O)(=O)c3cccs3)CC2)c2c(-c3ccccc3)c(C)sc2n1	none
CC(=O)c1ccc(N2CCN(C(=O)c3ccc(-c4ccccc4)cc3)CC2)cc1	PG9 binder 26 | PG9 bind confirm 44 | PGV04 counter 54
